About 83,000 compounds went through this panel and 20% of them were active in at least one assay; those are over-represented in the sample as a whole.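 Assay: single dose, 48 h. Readout: percent growth (0 = no net growth; negative = cell death). Active: <10.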 Activity calls are given as the source filed them.
Tests used:
Experiment in all cases: NCI-60 one-dose screen, 48 h (100 = growth as untreated, 0 = no growth, -100 = all killed)
Conditions in all cases: 10 µM unless noted
HCT-15 colon = system: HCT-15 colon
HT29 colon = system: HT29 colon
SNB-75 CNS = system: SNB-75 CNS
SNB-19 CNS = system: SNB-19 CNS
U251 CNS = system: U251 CNS
PC-3 prostate = system: PC-3 prostate
SK-MEL-5 melanoma = system: SK-MEL-5 melanoma
UACC-62 melanoma = system: UACC-62 melanoma
LOX IMVI melanoma = system: LOX IMVI melanoma
SK-MEL-28 melanoma = system: SK-MEL-28 melanoma

Measured: growth

O=C1C(Cl)=C(SC2=NCCN2)C(=O)c2ccccc21
inactive: HCT-15 colon 83.3% | HT29 colon 102% | SNB-75 CNS 153% | SNB-19 CNS 92.3% | U251 CNS 63.9% | PC-3 prostate 64.5% | UACC-62 melanoma 74.3% | LOX IMVI melanoma 18% | SK-MEL-28 melanoma 78.9%
active: SK-MEL-5 melanoma -29.6%

CCOC(=O)CSSCC(=O)OCC
inactive: HCT-15 colon 102% | HT29 colon 112% | SNB-75 CNS 94.4% | SNB-19 CNS 108% | U251 CNS 98.4% | PC-3 prostate 100% | SK-MEL-5 melanoma 99.8% | UACC-62 melanoma 98.4% | LOX IMVI melanoma 111% | SK-MEL-28 melanoma 107%

C=C(NC(=O)[C@H](C(C)C)N(C)c1cccc2[nH]ccc12)C(=O)OC
inactive: HCT-15 colon 95.7% | HT29 colon 99.1% | SNB-75 CNS 105% | SNB-19 CNS 103% | U251 CNS 99.6% | PC-3 prostate 101% | SK-MEL-5 melanoma 99.4% | UACC-62 melanoma 90.5% | LOX IMVI melanoma 94.3% | SK-MEL-28 melanoma 104%

O=C1/C(=N\c2cc(=O)[nH]n2S(=O)(=O)c2ccccc2)Nc2ccccc21
inactive: HCT-15 colon 100% | HT29 colon 109% | SNB-75 CNS 81.2% | SNB-19 CNS 99.8% | U251 CNS 105% | PC-3 prostate 87% | SK-MEL-5 melanoma 98.6% | UACC-62 melanoma 97.6% | LOX IMVI melanoma 92.4% | SK-MEL-28 melanoma 116%

CC/C(=N\Nc1nc2ccccc2n1C)c1ccccn1
active: SK-MEL-5 melanoma -50.7% | UACC-62 melanoma -13.9% | LOX IMVI melanoma -15%
inactive: HCT-15 colon 18.5% | HT29 colon 21.2% | SNB-75 CNS 19.5% | SNB-19 CNS 18.8% | U251 CNS 10.4% | PC-3 prostate 26.5% | SK-MEL-28 melanoma 16.2%

NC(N)=Nc1ccc(/C=C2\C=Cc3ccccc32)cc1
inactive: HCT-15 colon 68% | HT29 colon 36.1% | SNB-75 CNS 52.7% | SNB-19 CNS 75.6% | U251 CNS 67.8% | PC-3 prostate 51.9% | SK-MEL-5 melanoma 79.6% | UACC-62 melanoma 69% | LOX IMVI melanoma 40% | SK-MEL-28 melanoma 91.6%

N/C(=N\O)c1ccncc1
inactive: HCT-15 colon 100% | HT29 colon 101% | SNB-75 CNS 86.7% | SNB-19 CNS 104% | U251 CNS 106% | PC-3 prostate 102% | SK-MEL-5 melanoma 113% | UACC-62 melanoma 98.1% | LOX IMVI melanoma 96.2% | SK-MEL-28 melanoma 109%

CC(O)C(N)=O (stereo not given)
inactive: HCT-15 colon 97.1% | HT29 colon 111% | SNB-75 CNS 84.3% | SNB-19 CNS 106% | U251 CNS 103% | PC-3 prostate 92.6% | SK-MEL-5 melanoma 101% | UACC-62 melanoma 107% | LOX IMVI melanoma 109% | SK-MEL-28 melanoma 100%

COCn1c(C(=O)OC)cc2oc(/C=C3/SC(=S)N(N)C3=O)cc21
inactive: HCT-15 colon 105% | HT29 colon 97.2% | SNB-75 CNS 64.6% | SNB-19 CNS 97.2% | U251 CNS 75.8% | PC-3 prostate 57.2% | SK-MEL-5 melanoma 91.7% | UACC-62 melanoma 94% | LOX IMVI melanoma 87.3% | SK-MEL-28 melanoma 92.9%

CN1C(=O)C(=Cc2coc3ccc(Br)cc3c2=O)C(=O)N(C)C1=O
inactive: HCT-15 colon 105% | HT29 colon 108% | SNB-75 CNS 105% | SNB-19 CNS 105% | U251 CNS 104% | PC-3 prostate 89.3% | SK-MEL-5 melanoma 93.8% | UACC-62 melanoma 83.4% | LOX IMVI melanoma 101% | SK-MEL-28 melanoma 103%

CCCCn1c(Cc2ccc(OC)cc2)nc2cc(OC)c(OC)cc2c1=O
inactive: HCT-15 colon 93.4% | HT29 colon 101% | SNB-75 CNS 87.5% | SNB-19 CNS 84.7% | U251 CNS 87.8% | PC-3 prostate 91.8% | SK-MEL-5 melanoma 36.6% | UACC-62 melanoma 59.6% | LOX IMVI melanoma 90.2% | SK-MEL-28 melanoma 90.6%

O=C(CCCC(=O)Nc1ccc(Cn2nnc3cc(Cl)c(Cl)cc32)cc1)Nc1ccc(CN2N=NC3C=C(Cl)C(Cl)=CC32)cc1 (stereo not given)
inactive: HCT-15 colon 97.3% | HT29 colon 86.5% | SNB-75 CNS 70.3% | SNB-19 CNS 86.2% | U251 CNS 84.2% | PC-3 prostate 60.2% | SK-MEL-5 melanoma 89.8% | UACC-62 melanoma 62.3% | LOX IMVI melanoma 78.8% | SK-MEL-28 melanoma 103%

O=P(OCCCl)(OCCCl)C(O)c1ccccc1Cl (stereo not given)
inactive: HCT-15 colon 99.5% | HT29 colon 101% | SNB-75 CNS 96.7% | SNB-19 CNS 107% | U251 CNS 113% | PC-3 prostate 103% | SK-MEL-5 melanoma 112% | UACC-62 melanoma 106% | LOX IMVI melanoma 104% | SK-MEL-28 melanoma 113%

O=C(Nc1ccc(Cl)c(Cl)c1)O/N=C\c1c(Cl)ccc([N+](=O)[O-])c1Cl
active: HCT-15 colon -3.17% | HT29 colon -73% | U251 CNS 3.06% | PC-3 prostate -8.42% | UACC-62 melanoma -63.5% | LOX IMVI melanoma -82.1% | SK-MEL-28 melanoma -12.3%
inactive: SNB-75 CNS 16.9% | SNB-19 CNS 49.5% | SK-MEL-5 melanoma 48.3%

O=C(Nc1ccc(Cl)cn1)C1(c2ccccc2)CCCCC1
inactive: HCT-15 colon 112% | HT29 colon 85.6% | SNB-75 CNS 106% | SNB-19 CNS 106% | U251 CNS 97.5% | PC-3 prostate 104% | SK-MEL-5 melanoma 91.6% | UACC-62 melanoma 94.4% | LOX IMVI melanoma 101% | SK-MEL-28 melanoma 105%

CCn1cc(C(=O)O)c(=O)c2cc(F)c(N3CCN(S(=O)(=O)c4ccc(Cl)cc4)CC3)cc21
active: HT29 colon 7.87%
inactive: HCT-15 colon 15.7% | SNB-75 CNS 41.8% | SNB-19 CNS 20.6% | U251 CNS 12% | PC-3 prostate 25.3% | SK-MEL-5 melanoma 26.6% | UACC-62 melanoma 21.5% | LOX IMVI melanoma 19.9% | SK-MEL-28 melanoma 44.6%

O=C(O)/C(Br)=C/c1c[nH]c2ccc(Br)cc12
inactive: HCT-15 colon 114% | HT29 colon 106% | SNB-75 CNS 105% | SNB-19 CNS 126% | U251 CNS 105% | PC-3 prostate 123% | SK-MEL-5 melanoma 107% | UACC-62 melanoma 104% | LOX IMVI melanoma 101% | SK-MEL-28 melanoma 63.7%

COc1ccc(CN2C(=O)/C(=C\C(=O)c3ccc(OCCN4CCCCC4)cc3)c3ccccc32)cc1
active: HCT-15 colon 7.62% | HT29 colon 8.95% | LOX IMVI melanoma 8.81%
inactive: SNB-75 CNS 83.8% | SNB-19 CNS 84% | U251 CNS 80% | PC-3 prostate 81.4% | SK-MEL-5 melanoma 90.9% | UACC-62 melanoma 73.5% | SK-MEL-28 melanoma 91.5%

O=C(C(=O)N1CCOCC1)c1ccc(O[C@H]2O[C@H](CO)[C@@H](O)[C@H](O)[C@@H]2O)cc1
inactive: HCT-15 colon 97.4% | HT29 colon 93.4% | SNB-75 CNS 100% | SNB-19 CNS 109% | U251 CNS 104% | PC-3 prostate 88.8% | SK-MEL-5 melanoma 97.4% | UACC-62 melanoma 97.1% | LOX IMVI melanoma 102% | SK-MEL-28 melanoma 117%

C/C(=N\Nc1ccc(Cl)cn1)c1ccccn1
inactive: HCT-15 colon 15.5% | HT29 colon 16.7% | SNB-75 CNS 31.5% | SNB-19 CNS 21.5% | PC-3 prostate 20.9% | SK-MEL-28 melanoma 13.5%
active: U251 CNS 7.65% | SK-MEL-5 melanoma -61.9% | UACC-62 melanoma -28.3% | LOX IMVI melanoma 1.48%

Cc1nc(NC(=S)Nc2ccc(F)cc2)sc1C(=O)NNC(=S)Nc1ccc(F)cc1
inactive: HCT-15 colon 61.9% | HT29 colon 61.7% | SNB-75 CNS 113% | SNB-19 CNS 76.9% | U251 CNS 53.1% | PC-3 prostate 52.1% | SK-MEL-5 melanoma 48.8% | UACC-62 melanoma 36.9% | LOX IMVI melanoma 70.6% | SK-MEL-28 melanoma 78%

Nc1ccc(N=Nc2ccccc2)c2cc(S(=O)(=O)O)ccc12
inactive: HCT-15 colon 104% | HT29 colon 94.6% | SNB-75 CNS 82.5% | SNB-19 CNS 101% | U251 CNS 101% | PC-3 prostate 96% | SK-MEL-5 melanoma 107% | UACC-62 melanoma 103% | LOX IMVI melanoma 97.7% | SK-MEL-28 melanoma 118%

CCCCCCN(CCCCCC)CCC(=O)Nc1ccc(S(=O)(=O)c2ccc(NC(=O)CCN(CCCCCC)CCCCCC)cc2)cc1
inactive: HCT-15 colon 72.9% | HT29 colon 29.9% | SNB-75 CNS 71.3% | SNB-19 CNS 88% | U251 CNS 88.4% | PC-3 prostate 76.6% | SK-MEL-5 melanoma 90% | UACC-62 melanoma 91.3% | LOX IMVI melanoma 76.5% | SK-MEL-28 melanoma 91.9%

C=CCNCCC#N
inactive: HCT-15 colon 99.9% | HT29 colon 105% | SNB-75 CNS 79.1% | SNB-19 CNS 102% | U251 CNS 107% | PC-3 prostate 98.5% | SK-MEL-5 melanoma 99.1% | UACC-62 melanoma 109% | LOX IMVI melanoma 59.5% | SK-MEL-28 melanoma 106%

COC(=O)c1ccc2[nH]c(O)c(C(=Nc3ccc(N(C)C(=O)CN4CCN(C)CC4)cc3)c3ccc([N+](=O)[O-])cc3)c2c1
inactive: HCT-15 colon 73% | HT29 colon 38% | SNB-75 CNS 54.7% | SNB-19 CNS 80.1% | U251 CNS 42.6% | PC-3 prostate 35.1% | SK-MEL-5 melanoma 49.4% | UACC-62 melanoma 52.7% | LOX IMVI melanoma 46.2% | SK-MEL-28 melanoma 64.9%

CC(=O)/C(=C/c1ccc(-c2ccccc2)cc1)C(=O)c1ccccc1
inactive: HCT-15 colon 66.9% | HT29 colon 70.2% | SNB-75 CNS 79.7% | SNB-19 CNS 82.3% | U251 CNS 61% | PC-3 prostate 63.1% | SK-MEL-5 melanoma 87.3% | UACC-62 melanoma 80.5% | LOX IMVI melanoma 19.5% | SK-MEL-28 melanoma 96.2%

CC(O)c1cc[cH-]c1.[Fe+2].c1cc[cH-]c1 (stereo not given)
inactive: HCT-15 colon 95.3% | HT29 colon 110% | SNB-75 CNS 92% | SNB-19 CNS 105% | U251 CNS 98.2% | PC-3 prostate 98.2% | SK-MEL-5 melanoma 98.2% | UACC-62 melanoma 108% | LOX IMVI melanoma 126% | SK-MEL-28 melanoma 112%

Reference: PubChem BioAssay (NCI)
